NIH3T3 tox = Cytotoxic Profiling in NIH 3T3 Cell Line of Diverse Libraries Using Quantitative High-Throughput Screening; NIH 3T3 viability, CellTiter-Glo ATP luminescence, 48-72 h; Potency, µM (doses to about 96.7 µM), actives largely listed as inhibitors; hit rate 4.3% among 94,000; AID 1345082, 2018; note: nearly all actives have a fitted effect of over 55% in size
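Cytotoxicity is measured as loss of cellular ATP: NIH 3T3 cells (400/well) are exposed to compound for 48 or 72 hr at 37 °C, then CellTiter-Glo luminescence is imaged after 10 min at room temperature.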
hNpr1 antagonist = Natriuretic polypeptide receptor (hNpr1) antagonism - Primary qHTS | Atrial natriuretic peptide receptor 1 (Homo sapiens), P16066 | HEK293 hNpr1 GloSensor cGMP, ANP-stimulated luminescence | Potency, µM (titrated, usually from 46.3 µM), most hits filed as inhibitors | hit rate 1.6% among 76,000 | AID 1347048, 2019; calls by dose curve; note: nearly all actives have a fitted effect of over 60% in size
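Compound pre-incubated 30 min at room temperature on GloSensor-loaded HEK293 cells stably carrying hNpr1 and the pGS-40F cGMP biosensor. Stimulation uses hNppA at 0.1 nM final; luminescence is taken at baseline and 20 min post-agonist.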
GPT2 inhibitor = Primary qHTS assay for inhibitors of Glutamate pyruvate transaminase 2 (GPT2) | Alanine aminotransferase 2 (Homo sapiens), Q8TD30 | Recombinant GPT2, coupled pyruvate oxidase/HRP Amplex Red fluorescence | Potency, µM (doses to about 57.7 µM), hits mostly inhibitors | hit rate 0.25% among 100,000 | AID 1671188, 2021; note: nearly all actives have a fitted effect of over 60% in size
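Fluorescence read-out: pyruvate from GPT2 turnover coupled to pyruvate oxidase, HRP and Amplex Red (0.2mM ThPP, 0.2U/mL PO and HRP, 50uM Amplex final). Substrates 250uM a-KG, 2mM L-alanine; enzyme 10ng/uL; 30 min RT.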
FLuc inh = Firefly luciferase inhibition profiling of diverse chemical library using quantitative high-throughput screening; Potency, µM (series often up to 115 µM), actives largely listed as inhibitors; purified P. pyralis luciferase, luminescence, biochemical; hit rate 2.5% among 76,000; Luciferin 4-monooxygenase (Photinus pyralis), P08659; note: nearly all actives have a fitted effect of over 65% in size
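Cell-free enzyme assay, 10nM P. pyralis luciferase, luciferin and ATP each at 10uM. Inhibition profiled over a 6-point titration, read as luminescence.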
HEK293 tox = Cytotoxic Profiling in HEK 293 Cell Line of Diverse Libraries Using Quantitative High-Throughput Screening; HEK 293 viability, ATP luminescence (CellTiter-Glo), 48-72 h; Potency, µM (highest dose often 115 µM), usual class: inhibitors; hit rate 6.6% among 94,000; note: nearly all actives have a fitted effect of over 60% in size
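Luminescence from cellular ATP, measured with CellTiter-Glo, indicates HEK 293 viability. Cells plated at 250 cells/well are treated with compound for 48 or 72 hr at 37 degree Celsius before reagent addition.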
Hits are given with their value; – = inactive; ? = inconclusive; · = no result given; ! = a repeat was not active. Shown are actives, neighbours in structure and some others; about 10% of the full set was active somewhere. Unless noted, calls come from the whole dose curve; as a rule, active = well fitted curve in the direction sought with a large enough effect; inconclusive = small, poorly fitted or top-dose-only effect, or another doubt; inactive = no such curve, though single readings can be large; an effect the other way counts as inactive or inconclusive.

SMILES	NIH3T3 tox	hNpr1 antagonist	GPT2 inhibitor	FLuc inh	HEK293 tox
CCCN(C)c1nccnc1OC1CCN(C(=O)C2CCCCC2)C1 (centres undefined)	–	–	–	?	?
O=C(C1CN(C2CCCCC2)C(=O)N1)N1CCc2ccccc2C1 (centres undefined)	?	·	–	·	25µM
Cc1nn2c(c1-c1ccccc1C(C)C)N(Cc1ccc(C(=O)O)cc1)CCC2	7.1µM	–	–	–	?
O=C(NCCc1ccc(F)cc1)C1CCCN(Cc2cccc(-c3cccs3)c2)C1 (centres undefined)	?	·	·	·	28µM!
CC(C)Cn1c(=O)c(C(=O)NCCCc2ccccc2)nc2cccnc21	?	·	–	·	?
Cc1nc2cc(-c3cc(F)cc(C#N)c3)ccc2s1	·	·	–	·	·
Cc1ccc(Nc2ccnc(N3CCC(N[S+](=O)([O-])c4c(C)noc4C)CC3)n2)cc1	?	·	–	·	?
CC1=C[C@@H](CNC(=O)C2CCC2)[C@H](C(C)C)C[C@H]1Cc1nc2ccc(F)cc2[nH]1	40µM	?	?	–	28µM
COc1cccc(-c2ccc(C(=O)NCCNC(=O)NC3CCCC3)cc2)c1	–	·	·	·	–
CC(C)Cc1cc(CC2(NCc3ccccc3O)COC2)no1	?	–	–	–	?
Cc1ccc(-c2noc([C@@H]3C[C@@H](O)CN3CC3CC3)n2)cc1F	?	–	–	50µM	?
COCCOc1ccc(-c2noc([C@@H]3CCCN3C3CCCCC3)n2)cn1	–	–	–	–	100µM
COc1ccc(-c2c(C(=O)Nc3cccc(Cl)c3)nc3sccn23)cc1	?	·	–	·	63µM
O=C(Cc1c[nH]c2ncc(-c3cccnc3)cc12)NC1CCOCC1	?	–	–	–	–
Cc1c(F)cccc1NC(=O)Nc1cccc(-c2nnc3n2CCCC3)c1	–	–	–	?	–
CCN1c2cc(C(=O)Nc3ccc(OC)c(F)c3)ccc2C(=O)N2CCCCCC21 (centres undefined)	?	–	–	–	?
COc1ccc(Nc2ccnc(N3CCN(C(=O)Nc4ccccc4)CC3)n2)cc1	?	·	–	·	25µM
Cc1nn(-c2ccccc2)c2c1C(C1CC1)N(C1CCN(C(=O)c3cccc(Cl)c3)C1)C2=O (centres undefined)	?	·	·	·	25µM
COc1ccc(-c2cc(CC3(NCc4ccccc4O)COC3)no2)cc1	?	–	–	–	100µM
CSc1ccc(-c2cccc(C(=O)NCC(=O)NCc3ccc4c(c3)OCO4)c2)cc1	–	·	–	·	?
Cc1nc(C)c(C(=O)N2CCC(Cn3c(C)cnc3C3CCC3)C2)s1 (centres undefined)	–	·	–	·	?
Cc1ccc(C(=O)NC2CCCN(Cc3cccc(-c4ccc(C)c(Cl)c4)c3)C2)cc1 (centres undefined)	–	·	–	·	–
O=C(CNC(=O)c1cccc(-c2ccc(C(F)(F)F)cc2)c1)NCc1cccc(Cl)c1	?	·	–	·	28.2µM
C[C@@H](c1ccccc1)N(C)C(=O)c1cc(Cn2cnc3ccccc32)[nH]n1	?	?	–	–	?
Cc1ccccc1N(C)C1CN(C(=O)c2ccccn2)C1	?	·	–	·	79.4µM
CN(Cc1ccc(-c2ccccc2)cc1)C(=O)Cc1ccccn1	?	?	–	?	63µM
O=C(c1ccsc1)N1CCC2(CC1)CC(N1CCOCC1)CCO2 (centres undefined)	–	·	–	·	–
Cc1cc(C2CC(C(=O)NCCc3ccccc3)CN(C(=O)C3CC3)C2)ccc1F (centres undefined)	32µM	–	–	–	?
